Assay results taken from PubChem BioAssay.
Active and inactive are the calls of the source.

How the values were obtained:
[1] = test system: Plasmodium falciparum Sir2 (PF13_0152, Sir2A); experiment: pfSir2 binders on small-molecule microarrays, primary screen, biochemical, small-molecule microarray, 635 nm fluorescence (AID 1098); conditions: small-molecule microarray binding, fluorescence 635 nm; higher = more signal;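 note: score merges spot fluorescence intensity with its signal-to-noise ratio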
[2] = small-molecule microarray binders of probe aDKK1, primary screen, biochemical, biotinylated probe, 635/667 nm fluorescence (AID 1099); conditions: higher = more signal;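 note: score merges 667nm spot fluorescence with signal to noise across triplicate slides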
[3] = small-molecule microarray binders of probe aCHRDL2, primary screen, biochemical, biotinylated probe, 635/667 nm fluorescence (AID 1100); conditions: higher = more signal
[4] = splicing luciferase reporter signal modulators, primary screen, spliceosome inhibition project, cell-based, HEK293, splice +/- reporter (AID 1101); conditions: luminescence, 24 h, higher = more signal, called active from +8 up or from −8 down;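 note: HEK293 cells carrying a splicing-competent luciferase reporter gene; test concentration not given here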
[5] = target: Fibroblast growth factor 10 (Homo sapiens) (UniProt O15520); experiment: FGF10 binders on small-molecule microarrays, primary screen, biochemical, small-molecule microarray, 635 nm fluorescence (AID 1102); conditions: FGF10 binding, fluorescence 635 nm, higher = more signal
Sequence of Fibroblast growth factor 10 (Homo sapiens) (O15520 whole entry, looked up): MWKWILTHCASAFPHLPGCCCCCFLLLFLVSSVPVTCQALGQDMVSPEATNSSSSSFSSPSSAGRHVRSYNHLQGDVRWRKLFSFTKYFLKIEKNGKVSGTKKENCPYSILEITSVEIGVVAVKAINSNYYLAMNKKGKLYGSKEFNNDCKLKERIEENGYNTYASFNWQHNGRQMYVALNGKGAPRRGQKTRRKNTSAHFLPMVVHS

[6] = test system: glycogen synthase kinase-3 (GSK3A per assay name; protocol says GSK3B); experiment: GSK3 binders on small-molecule microarrays, primary screen, biochemical, small-molecule microarray, 635 nm fluorescence, GSK3A (AID 1103); conditions: small-molecule microarray binding, fluorescence 635 nm; higher = more signal; note: the record names both GSK3A and GSK3B
[7] = target: Epidermal growth factor receptor (Homo sapiens) (UniProt P00533); experiment: EGFR binders on small-molecule microarrays, primary screen, biochemical, small-molecule microarray, 635 nm fluorescence (AID 1104); conditions: EGFR binding, higher = more signal;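 note: score merges 667 nm emission intensity with spot signal to noise over triplicate slides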
Sequence of Epidermal growth factor receptor (Homo sapiens) (P00533 whole entry, looked up): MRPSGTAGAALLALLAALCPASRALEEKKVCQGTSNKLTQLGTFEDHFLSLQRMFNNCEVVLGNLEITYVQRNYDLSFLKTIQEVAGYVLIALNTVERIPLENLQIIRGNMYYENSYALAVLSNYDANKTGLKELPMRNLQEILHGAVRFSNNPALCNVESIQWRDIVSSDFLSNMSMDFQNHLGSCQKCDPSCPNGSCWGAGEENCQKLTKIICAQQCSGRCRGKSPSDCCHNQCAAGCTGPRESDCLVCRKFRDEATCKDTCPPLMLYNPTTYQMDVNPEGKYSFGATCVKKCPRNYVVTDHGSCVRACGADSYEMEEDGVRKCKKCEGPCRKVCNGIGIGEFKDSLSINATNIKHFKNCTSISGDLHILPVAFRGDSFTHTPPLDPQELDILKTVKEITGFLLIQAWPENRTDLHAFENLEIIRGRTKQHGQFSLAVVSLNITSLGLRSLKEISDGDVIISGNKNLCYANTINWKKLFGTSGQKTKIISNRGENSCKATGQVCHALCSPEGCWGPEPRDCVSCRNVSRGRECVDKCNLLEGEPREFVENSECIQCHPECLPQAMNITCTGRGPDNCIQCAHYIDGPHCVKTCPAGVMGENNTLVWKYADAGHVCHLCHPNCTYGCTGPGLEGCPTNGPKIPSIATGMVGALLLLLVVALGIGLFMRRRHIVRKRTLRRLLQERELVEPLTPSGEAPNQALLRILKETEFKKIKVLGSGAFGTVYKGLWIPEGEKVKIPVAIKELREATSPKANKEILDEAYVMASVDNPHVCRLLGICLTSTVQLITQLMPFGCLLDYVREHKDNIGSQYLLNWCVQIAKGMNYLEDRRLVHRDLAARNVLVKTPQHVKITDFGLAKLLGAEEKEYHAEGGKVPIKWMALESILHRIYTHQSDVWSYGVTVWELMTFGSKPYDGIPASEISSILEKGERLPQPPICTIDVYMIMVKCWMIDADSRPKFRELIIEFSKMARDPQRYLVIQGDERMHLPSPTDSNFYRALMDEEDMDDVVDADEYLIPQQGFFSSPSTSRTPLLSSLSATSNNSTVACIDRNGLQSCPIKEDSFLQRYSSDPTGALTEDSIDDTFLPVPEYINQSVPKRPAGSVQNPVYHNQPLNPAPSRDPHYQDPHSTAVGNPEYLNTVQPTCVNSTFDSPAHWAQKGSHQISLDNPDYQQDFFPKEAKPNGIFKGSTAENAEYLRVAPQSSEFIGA

[8] = target: Follistatin-related protein 3 (Homo sapiens) (UniProt O95633); experiment: FSTL3 binders on small-molecule microarrays, primary screen, biochemical, small-molecule microarray, 635 nm fluorescence (AID 1105); conditions: FSTL3 binding, higher = more signal;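 note: score merges emission near 667 nm and signal to noise per printed spot across three slides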
Sequence of Follistatin-related protein 3 (Homo sapiens) (O95633 whole entry, looked up): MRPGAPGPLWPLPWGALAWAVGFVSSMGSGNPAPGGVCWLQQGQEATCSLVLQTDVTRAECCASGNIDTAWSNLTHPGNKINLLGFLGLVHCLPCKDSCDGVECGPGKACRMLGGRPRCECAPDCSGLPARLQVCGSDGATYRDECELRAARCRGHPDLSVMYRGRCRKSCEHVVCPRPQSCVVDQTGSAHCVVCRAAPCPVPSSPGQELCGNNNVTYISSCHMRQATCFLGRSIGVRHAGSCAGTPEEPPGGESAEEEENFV

[9] = target: Dickkopf-related protein 1 (Homo sapiens) (UniProt O94907); experiment: DKK1 binders on small-molecule microarrays, primary screen, biochemical, small-molecule microarray, 635 nm fluorescence scan (AID 1106); conditions: DKK1 binding, higher = more signal;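 note: score merges emission near 667 nm with signal to noise over three replicate slides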
Sequence of Dickkopf-related protein 1 (Homo sapiens) (O94907 whole entry, looked up): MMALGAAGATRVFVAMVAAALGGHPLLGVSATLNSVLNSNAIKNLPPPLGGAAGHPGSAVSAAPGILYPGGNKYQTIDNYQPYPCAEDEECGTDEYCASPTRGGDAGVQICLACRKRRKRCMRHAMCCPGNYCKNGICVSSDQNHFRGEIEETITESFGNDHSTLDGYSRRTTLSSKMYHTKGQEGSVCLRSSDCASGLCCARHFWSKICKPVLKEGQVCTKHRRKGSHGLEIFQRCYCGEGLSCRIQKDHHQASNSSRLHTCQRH

[10] = test system: Inhibin beta A chain (activin A); experiment: INHBA (activin A) binders on microarrays, primary screen, biochemical, small-molecule microarray, 635 nm fluorescence scan (AID 1107); conditions: small-molecule microarray binding, higher = more signal;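 note: mouse activin A protein probed at 4.33 µg/mL on printed slides; score merges bound-protein fluorescence near 667 nm with spot signal-to-noise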
[11] = test system: Human papillomavirus type 1a protein E7 (residues 44-93); experiment: HPV1a E7 fragment binders on microarrays, primary screen, biochemical, small-molecule microarray, residues 44-93, 635 nm fluorescence (AID 1108); conditions: small-molecule microarray binding, fluorescence 635 nm; higher = more signal;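 note: E7 fragment applied at 1 µg/mL in TBST for 1 h at 4 C; score combines spot fluorescence with its signal to noise ratio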
[12] = modulators of HCV replicon luciferase signal, primary screen, HCV replication inhibitor project, Huh7 cells, luciferase reporter (AID 1109); conditions: 48 h, higher = more signal;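 note: huh7 hepatoma cells harbouring a luciferase neomycin HCV replicon reporter; luciferase luminescence as measure of HCV replicon replication; test concentration not given here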
[13] = target: Left-right determination factor 2 (Homo sapiens) (UniProt O00292); experiment: LEFTY2 binders on small-molecule microarrays, primary screen, biochemical, small-molecule microarray, 635 nm fluorescence scan (AID 1110); conditions: LEFTY2 binding, higher = more signal
Sequence of Left-right determination factor 2 (Homo sapiens) (O00292 whole entry, looked up): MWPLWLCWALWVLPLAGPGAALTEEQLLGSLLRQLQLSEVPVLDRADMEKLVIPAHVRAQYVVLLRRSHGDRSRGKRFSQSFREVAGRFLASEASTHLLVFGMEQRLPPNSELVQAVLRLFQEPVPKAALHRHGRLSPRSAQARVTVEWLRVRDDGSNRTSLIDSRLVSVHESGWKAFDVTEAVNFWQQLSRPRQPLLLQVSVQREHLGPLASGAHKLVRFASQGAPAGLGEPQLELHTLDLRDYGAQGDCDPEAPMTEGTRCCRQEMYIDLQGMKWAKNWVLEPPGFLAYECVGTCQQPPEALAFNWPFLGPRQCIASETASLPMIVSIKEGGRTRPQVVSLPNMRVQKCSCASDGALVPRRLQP

[14] = target: Calmodulin-1 (Homo sapiens) (UniProt P0DP23); experiment: CALM1 binders on microarrays, EGTA buffer, profiling panel, biochemical, small-molecule microarray, Cy5-labelled CALM1 (AID 1111); conditions: Cy5-CALM1 binding fluorescence, higher = more signal;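 note: labelled calmodulin applied in Tris saline Tween buffer holding calcium plus EGTA and DTT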
[15] = target: Calmodulin-1 (Homo sapiens) (UniProt P0DP23); experiment: calcium-bound CALM1 binders on microarrays, profiling panel, artefact control for SMM control-protein annotation, biochemical, small-molecule microarray, Cy5-labelled CALM1, plus calcium (AID 1112); conditions: Cy5-CALM1 binding fluorescence, higher = more signal;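 note: score merges spot fluorescence with signal to noise from triplicate slides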
[16] = small-molecule microarray binders of probe aWnt5a, primary screen, biochemical, biotinylated probe, 635/667 nm fluorescence (AID 1113); conditions: higher = more signal;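 note: score merges 667 nm fluorescence intensity with signal-to-noise per printed feature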
[17] = small-molecule microarray binders of probe aShh, primary screen, biochemical, biotinylated probe, 635/667 nm fluorescence (AID 1114); conditions: higher = more signal;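 note: probe is biotin-labelled aShh protein from a stem cell growth factor screen; measures binding of labelled protein to compounds printed on the slide; score merges feature fluorescence at 667 nm with signal-to-noise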
[18] = small-molecule microarray binders of probe aNog, primary screen, biochemical, biotinylated probe, 635/667 nm fluorescence (AID 1115); conditions: higher = more signal;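 note: probe is biotinylated aNog protein used at 0.15 µg/mL for 1 h at 4 C; z-score combines 667 nm fluorescence of each spot with its signal to noise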
[19] = target: Torsin-1A-interacting protein 1 (Homo sapiens) (UniProt Q5JTV8); experiment: LAP1 binders from COS7 cell lysate, primary screen, small-molecule microarray, 635/667 nm fluorescence (AID 1116); conditions: COS7-hLAP1 lysate binding, 635 nm fluorescence, higher = more signal
Sequence of Torsin-1A-interacting protein 1 (Homo sapiens) (Q5JTV8 whole entry, looked up): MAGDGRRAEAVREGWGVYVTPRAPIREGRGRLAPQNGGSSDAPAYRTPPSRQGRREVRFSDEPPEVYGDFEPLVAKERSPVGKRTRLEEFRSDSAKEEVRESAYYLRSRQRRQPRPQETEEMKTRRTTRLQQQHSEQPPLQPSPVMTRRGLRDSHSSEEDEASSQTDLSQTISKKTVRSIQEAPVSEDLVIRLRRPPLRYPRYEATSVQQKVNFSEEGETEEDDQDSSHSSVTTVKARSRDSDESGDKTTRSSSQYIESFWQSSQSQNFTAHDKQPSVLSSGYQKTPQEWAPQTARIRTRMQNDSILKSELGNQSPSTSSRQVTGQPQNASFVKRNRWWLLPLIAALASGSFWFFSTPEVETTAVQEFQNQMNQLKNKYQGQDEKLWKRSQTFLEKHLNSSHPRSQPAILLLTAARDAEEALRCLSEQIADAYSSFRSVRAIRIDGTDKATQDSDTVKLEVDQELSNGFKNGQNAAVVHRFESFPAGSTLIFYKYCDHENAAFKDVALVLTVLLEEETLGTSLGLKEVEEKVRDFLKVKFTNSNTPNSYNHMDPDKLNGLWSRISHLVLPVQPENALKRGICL

[20] = target: Alpha-bungarotoxin (Bungarus multicinctus) (UniProt P60615); experiment: alpha-bungarotoxin binders on microarray, profiling panel, artefact control for SMM control protein annotation, biochemical, small-molecule microarray, Alexa647 label, 635/667 nm fluorescence (AID 1117); conditions: alpha-BTX-A647 binding fluorescence, higher = more signal
Sequence of Alpha-bungarotoxin (Bungarus multicinctus) (P60615 whole entry, looked up): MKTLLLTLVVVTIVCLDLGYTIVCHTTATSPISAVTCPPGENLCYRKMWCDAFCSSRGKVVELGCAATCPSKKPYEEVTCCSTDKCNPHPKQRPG

What does the source list for CC(C)N1CC=CC23O[C@@H]4C=CCOC(=O)[C@@H]4[C@H]2C(=O)N(CCCCCO)[C@@H]3C1=O (stereo not given in full)?
composite z-score [1]: 0.818; composite z-score [2]: -0.288; composite z-score [3]: 0.248; z-score [4]: -1.54 (inactive); composite z-score [5]: -0.927; composite z-score [6]: -0.69; composite z-score [7]: -0.0616; composite z-score [8]: -0.266; composite z-score [9]: -0.758; composite z-score [10]: 0.66; composite z-score [11]: -0.608; z-score [12]: -0.147; composite z-score [13]: -0.624; composite z-score [14]: 0.0459; composite z-score [15]: 0.395; composite z-score [16]: -0.18; composite z-score [17]: 0.0723; composite z-score [18]: -0.198; composite z-score [19]: 1.33; composite z-score [20]: -0.35

For CC(C)NC(=O)[C@@H]1c2ccccc2C(=O)N(C(C)C)[C@H]1c1ccc(CO)cc1, which composite z-score [1] is on record?
The composite z-score was -0.509.

What about the composite z-score [2] of the same compound?
The composite z-score was -0.29.

What about the composite z-score [3] of the same compound?
The composite z-score was 0.91.

What about the z-score [4] of the same compound?
The z-score was -0.0664 (inactive).

What about the composite z-score [5] of the same compound?
Its composite z-score is -0.633.

And the composite z-score [6]?
The composite z-score was 0.134.

What about the composite z-score [7] of the same compound?
The composite z-score was -1.

What about the composite z-score [8] of the same compound?
The composite z-score was -0.994.

What about the composite z-score [9] of the same compound?
Its composite z-score is -1.72.

What about the composite z-score [10] of the same compound?
Its composite z-score is -0.751.

What about the composite z-score [11] of the same compound?
The composite z-score was 1.42.

What about the z-score [12] of the same compound?
Its z-score is -0.152.

What about the composite z-score [13] of the same compound?
Its composite z-score is -0.597.

What about the composite z-score [14] of the same compound?
The composite z-score was -0.639.

What about the composite z-score [15] of the same compound?
The composite z-score was -0.128.

What about the composite z-score [16] of the same compound?
Its composite z-score is -0.228.

What about the composite z-score [17] of the same compound?
Its composite z-score is -0.291.

And the composite z-score [18]?
Its composite z-score is -0.196.

What about the composite z-score [19] of the same compound?
The composite z-score was 1.69.

What about the composite z-score [20] of the same compound?
Its composite z-score is -0.558.

With O=C(CS)NCCCCCNC(=O)[C@@H]1C[C@@H]2C(=O)NCC(=O)N2[C@@H]1c1cccc(OCCO)c1 as the compound, how does the composite z-score [1] read?
The composite z-score was 1.17.

And the composite z-score [2]?
The composite z-score was 0.0565.

And the composite z-score [3]?
The composite z-score was 0.21.

What about the z-score [4] of the same compound?
Its z-score is -1.82 (inactive).

And the composite z-score [5]?
The composite z-score was 0.18.

And the composite z-score [6]?
The composite z-score was 0.0776.

What about the composite z-score [7] of the same compound?
The composite z-score was 0.752.

What about the composite z-score [8] of the same compound?
Its composite z-score is 0.0486.

What about the composite z-score [9] of the same compound?
The composite z-score was 0.543.

What about the composite z-score [10] of the same compound?
The composite z-score was 0.501.

What about the composite z-score [11] of the same compound?
The composite z-score was 0.275.

And the z-score [12]?
The z-score was -0.125.

What about the composite z-score [13] of the same compound?
Its composite z-score is 0.387.

What about the composite z-score [14] of the same compound?
The composite z-score was 0.129.

What about the composite z-score [15] of the same compound?
The composite z-score was -0.193.

What about the composite z-score [16] of the same compound?
The composite z-score was -0.16.

What about the composite z-score [17] of the same compound?
The composite z-score was -0.197.

What about the composite z-score [18] of the same compound?
The composite z-score was -0.137.

What about the composite z-score [19] of the same compound?
The composite z-score was 0.635.

And the composite z-score [20]?
Its composite z-score is -0.315.

Which composite z-score [1] does the source give for COC(=O)c1c(CC[C@@H](CO)NC(=O)NCCc2c[nH]c3ccccc23)oc(C(=O)Cc2ccccc2)c1C(=O)OC here?
Its composite z-score is 0.176.

And the composite z-score [2]?
The composite z-score was -0.281.

And the composite z-score [3]?
The composite z-score was -0.805.

What about the z-score [4] of the same compound?
The z-score was -0.251 (inactive).

And the composite z-score [5]?
The composite z-score was 0.48.

And the composite z-score [6]?
The composite z-score was 0.429.

What about the composite z-score [7] of the same compound?
Its composite z-score is 0.398.

And the composite z-score [8]?
Its composite z-score is 0.321.

And the composite z-score [9]?
The composite z-score was 0.263.

What about the composite z-score [10] of the same compound?
The composite z-score was 0.553.

And the composite z-score [11]?
The composite z-score was 0.465.

And the z-score [12]?
Its z-score is -1.16.

And the composite z-score [13]?
The composite z-score was 0.353.

What about the composite z-score [14] of the same compound?
The composite z-score was -0.103.

And the composite z-score [15]?
Its composite z-score is -0.46.

What about the composite z-score [16] of the same compound?
The composite z-score was 0.0657.

What about the composite z-score [17] of the same compound?
Its composite z-score is -0.0011.

What about the composite z-score [18] of the same compound?
The composite z-score was -0.33.

What about the composite z-score [19] of the same compound?
The composite z-score was 0.385.

And the composite z-score [20]?
Its composite z-score is -0.172.

With CCCCN1CC=CC23O[C@@H]4C=CCOC(=O)[C@@H]4[C@H]2C(=O)N(CCCCCCO)[C@@H]3C1=O (stereo not given in full) as the compound, how does the composite z-score [1] read?
Its composite z-score is 1.77.

What about the composite z-score [2] of the same compound?
Its composite z-score is 0.159.

And the composite z-score [3]?
The composite z-score was 0.552.

And the z-score [4]?
Its z-score is 0.381 (inactive).

And the composite z-score [5]?
The composite z-score was -0.988.

And the composite z-score [6]?
The composite z-score was -1.

What about the composite z-score [7] of the same compound?
Its composite z-score is -1.5.

What about the composite z-score [8] of the same compound?
Its composite z-score is -1.38.

What about the composite z-score [9] of the same compound?
Its composite z-score is -1.28.

And the composite z-score [10]?
The composite z-score was 0.65.

And the composite z-score [11]?
Its composite z-score is -0.477.

And the z-score [12]?
The z-score was -0.672.

And the composite z-score [13]?
Its composite z-score is -1.18.

And the composite z-score [14]?
The composite z-score was -1.01.

And the composite z-score [15]?
Its composite z-score is 0.224.

What about the composite z-score [16] of the same compound?
Its composite z-score is -0.203.

What about the composite z-score [17] of the same compound?
The composite z-score was -0.138.

What about the composite z-score [18] of the same compound?
The composite z-score was 0.193.

And the composite z-score [19]?
Its composite z-score is 1.41.

What about the composite z-score [20] of the same compound?
Its composite z-score is -1.35.

Which results are given for COc1cc2c(cc1O)C=[N+](Cc1cc3c(cc1Br)OCO3)CC2?
composite z-score [1]: 1.73; composite z-score [2]: 0.0055; composite z-score [3]: 0.591; z-score [4]: -0.244 (inactive); composite z-score [5]: -0.445; composite z-score [6]: -1.06; composite z-score [7]: -0.486; composite z-score [8]: -1.04; composite z-score [9]: -1.05; composite z-score [10]: 0.655; composite z-score [11]: -0.411; z-score [12]: -0.537; composite z-score [13]: -0.678; composite z-score [14]: -1.01; composite z-score [15]: -0.0978; composite z-score [16]: -0.16; composite z-score [17]: -0.16; composite z-score [18]: -0.492; composite z-score [19]: -0.479; composite z-score [20]: -2.64
